G9a inh = qHTS Assay for Inhibitors of Histone Lysine Methyltransferase G9a; G9a H3K9 monomethylation, AlphaScreen, 2 h; Potency, µM (top dose mostly 102 µM), without a hit: top-dose activity, negative = inhibition, most hits filed as inhibitors; Histone-lysine N-methyltransferase EHMT2 (Homo sapiens), Q96KQ7; 8.8% of 350,000 active; note: potency is the fitted concentration of half-maximal effect; % is set by controls: 0 for no effect and ±100 for the full control effect; nearly all actives have a fitted effect of over 75% in size
Target sequence (Q96KQ7 913-1193 limits assumed): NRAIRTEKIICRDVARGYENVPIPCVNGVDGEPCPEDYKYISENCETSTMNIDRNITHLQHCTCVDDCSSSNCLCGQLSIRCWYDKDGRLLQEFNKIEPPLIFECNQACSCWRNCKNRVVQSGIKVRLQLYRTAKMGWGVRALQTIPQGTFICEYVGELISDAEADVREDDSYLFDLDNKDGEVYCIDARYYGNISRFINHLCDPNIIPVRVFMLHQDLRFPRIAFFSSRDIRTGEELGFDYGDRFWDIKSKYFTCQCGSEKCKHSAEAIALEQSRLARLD
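Methyltransferase reactions run at room temperature for 2 h (20 nM enzyme, 500 nM biotin-H3K9 peptide, 20 uM SAM) after a 15 min compound preincubation; product detected by AlphaScreen beads and anti-H3K9me1 antibody.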
BAZ2B block = qHTS Assay for Inhibitors of BAZ2B; AlphaScreen BAZ2B-H3K14Ac peptide displacement; Potency, µM (series often up to 114 µM), for inactives: top-dose activity change, negative = inhibition, actives largely listed as inhibitors; AID 504333, 2011; 4.4% of 360,000 active; note: potency is the fitted concentration of half-maximal effect; % is set by controls: 0 for no effect and ±100 for the full control effect; nearly all actives have a fitted effect of over 60% in size
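Inhibition is scored as reduced AlphaScreen emission. The BAZ2B/b-H3(5-23)K14Ac complex (50 nM each) in PBS pH 7.4, 0.01% Tween-20 meets compound (up to 110 uM) for 30 min at RT before bead addition.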
CtBP-E1A inh = qHTS Assay for Inhibitors of the CtBP/E1A Interaction | CtBP / adenovirus E1A interaction (AlphaScreen) | AlphaScreen GST-E1A/His-CtBP binding, 1536-well; active compounds read low | activity change, % (concentration not given with the values) | 0.49% of 340,000 active | AID 651724, 2012; in the data active = activity change below about -65%; inconclusive = mostly about -30% to -63%; note: % is set by controls: 0 for no effect and ±100 for the full control effect
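Protein mix (5X: 125 nM each GST-E1A, His-CtBP) was incubated with pinned compound 2 h at 37 deg C in dark, in 50 mM Tris pH 8.0 buffer with 300 mM NaCl. Glutathione donor and nickel acceptor beads followed; AlphaScreen signal read after 1 h.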
HP1b binding inh = HTS for Inhibitors of HP1-beta Chromodomain Interactions with Methylated Histone Tails; Chromobox protein homolog 1 (Homo sapiens), P83916; AlphaScreen HP1-beta / biotin-H3K9me3 peptide binding; Potency, µM (series often up to 114 µM), for inactives: top-dose activity change, negative = inhibition, usual class: inhibitors; 0.56% of 390,000 active; AID 540317, 2011; note: potency is the fitted concentration of half-maximal effect; nearly all actives have a fitted effect of over 70% in size
Target sequence (P83916 whole entry, looked up): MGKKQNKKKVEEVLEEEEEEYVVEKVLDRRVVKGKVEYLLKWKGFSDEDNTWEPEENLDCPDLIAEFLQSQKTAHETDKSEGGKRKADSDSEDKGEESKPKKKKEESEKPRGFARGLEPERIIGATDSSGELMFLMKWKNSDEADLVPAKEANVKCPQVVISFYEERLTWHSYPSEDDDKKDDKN
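AlphaScreen: HP1-beta (50 nM) preformed 30 min with biotin-H3(1-18)K9me3 peptide (50 nM) in PBS pH 7.4, 0.01% Tween-20. Compound added for 30 min at RT, then streptavidin donor/nickel chelate acceptor beads (10 ug/mL) for 30 min.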
Six1-Eya2 blk = qHTS Assay for Inhibitors of the Six1/Eya2 Interaction. Homeobox protein SIX1 (Homo sapiens) + Protein phosphatase EYA2 (Homo sapiens), …. activity change, % (no concentration beside the values). AlphaScreen GST-Six1/His-Eya2 binding, biochemical; active compounds read low. 0.56% of 360,000 active; in the data active = activity change below about -65%; inconclusive = mostly about -30% to -63%; note: % is set by controls: 0 for no effect and ±100 for the full control effect
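Compounds are tested against tagged Six1 and Eya2 proteins bridged by glutathione donor and nickel acceptor beads; after a one-hour incubation at 37 °C without light, AlphaScreen emission is recorded.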
JMJD2A Tudor inh = qHTS Assay for Inhibitors of JMJD2A-Tudor Domain; Lysine-specific demethylase 4A (Homo sapiens), O75164; AlphaScreen JMJD2A-Tudor / H3K4me3 peptide binding; Potency, µM (series often up to 114 µM), inactives show top-dose activity change, negative = inhibition, hits mostly inhibitors; 4.4% of 390,000 active; note: potency is the fitted concentration of half-maximal effect; % is set by controls: 0 for no effect and ±100 for the full control effect; nearly all actives have a fitted effect of over 50% in size
The depositor's hits bear a star; u = inconclusive; x = no result given; [ ] = remark or other dose. Hits are enriched below; roughly 10% of the tested compounds scored in any of these assays. Unless noted, calls come from the whole dose curve; as a rule, active = well fitted inhibition curve with a large enough effect; inconclusive = small, poorly fitted or top-dose-only effect; inactive = no such curve, though single readings can be large or run the other way.

SMILES	G9a inh	BAZ2B block	CtBP-E1A inh	HP1b binding inh	Six1-Eya2 blk	JMJD2A Tudor inh
Cc1ccc(S(=O)(=O)N2CCN(c3nc(-c4ncco4)nc4ccccc34)CC2)cc1	x	x	x	0.9%	x	-35.4%
O=[N+]([O-])c1ccc(N2CCN(S(=O)(=O)c3ccccc3)CC2)cc1NCCN1CCOCC1	20µM*	-30.8%	0.0	-3.0%	19.0	-33.2%
CCOc1cc(CN2CCCCCC2)ccc1OC	x	u	-3.5	-14.3%	23.0	2.24µM*
COc1ccccc1NC(=S)NC(=O)/C=C/c1cccs1	44.7µM*	x	-26.1	-22.4%	-13.0	-11.3%
COc1ccc(NC(=O)/C(Cl)=C(/Cl)S(=O)Cc2ccccc2)cn1 (stereo not drawn)	11.2µM*	9.8%	-0.2	49.1%	u	-9.0%
CCN(c1ccccc1)c1nc(N)nc(C#N)n1	x	x	x	11.1%[57 µM]	x	3.1%[57.1 µM]
Cc1ccc(NC2=C(N3CCOCC3)C(=O)c3ccccc3C2=O)cc1	u	14.1µM*	-91.8*	12.6µM*	-88.8*	14.1µM*
Cc1[nH]c2ccc(F)cc2c1CCN(Cc1ccco1)C(=S)NC(C)(C)C	u	x	-9.0	17.7%	-22.6	u
Oc1ccc(C=NNC(=S)Nc2ccccc2)nc1	x	x	-76.5*	x	-96.7*	x
CN(C(=O)COC(=O)CSc1ccc(C(N)=O)cc1[N+](=O)[O-])C1CCS(=O)(=O)C1 (stereo not drawn)	-40.9%	5.7%	0.0	-2.9%	12.4	-9.7%
Cc1ccc(-c2csc(N3CCN(c4cc5c(cc4Cl)nc(C(C)N)n5CCCO)CC3)n2)cc1 (stereo not drawn)	13.3%	-31.3%	3.0	34.8%	4.5	-35.7%
O=[N+]([O-])c1ccccc1CN1CCN(S(=O)(=O)Cc2ccccc2)CC1	x	44.7µM*	-7.7	u	13.1	0.794µM*
O=C(CSc1ncccn1)NN=C1CCCCCCC1	7.5%[59 µM]	-6.7%	-0.3	32.9%	7.2	0.8%
COc1cccc(CNc2ccc(F)c([N+](=O)[O-])c2)c1O	50.1µM*	-34.9%	-8.4	-16.5%	-8.9	u
Cc1csc2nc(COC(=O)c3cccc(NC(=O)COc4ccc(Cl)cc4)c3)cc(=O)n12	2.2%[12.7 µM]	-0.1%	x	32.8%	x	6.6%
O=C1C(Cl)=C(Nc2ccc(O)cc2)C(=O)c2ccccc21	11.2µM*	u	-15.6	u	-0.5	u
COc1ccc(NC(=O)CSc2nccn2-c2cccc(OC)c2)cc1	u	u	-3.2	-18.8%	-9.6	u
CCN(CC(=O)Nc1c(C(=O)OC)[nH]c2ccc(C)cc12)c1ccc2c(c1)OCO2	35.5µM*	39.8µM*	u	-6.9%	u	44.7µM*
CC(c1ncncc1F)[C@](O)(Cn1cncn1)c1ccc(F)cc1F (stereo partly drawn)	16.9%[59 µM]	x	x	x	x	x
CSc1cccc(NC(=O)C2CCN(S(=O)(=O)c3ccc4[nH]c(=O)ccc4c3)CC2)c1	4.9%[59 µM]	2.5%	x	18.1%[57 µM]	x	-19.0%
CCCOc1ccc(C2C(=O)N(C3CCCCCC3)CC(=O)N2CCC2=CCCCC2)cc1OC (stereo not drawn)	-18.2%[59 µM]	-2.4%	x	32.0%	x	-16.5%
COc1ccccc1NC(=O)Cc1c(C(=O)O)[nH]c2ccc(Cl)cc12	-35.4%[59 µM]	-8.7%	x	7.4%	x	-29.8%
NC(CO)C(=O)NNCc1ccc(O)c(O)c1O (stereo not drawn)	1.41µM*	4.47µM*	u	u	-4.6	10µM*
Cc1c(NC2=C(Cl)C(=O)N(c3ccccc3Cl)C2=O)c(=O)n(-c2ccccc2)n1C	39.8µM*	-38.0%	-0.7	1.7%	-6.1	u
CCN1CCN(c2ncc3c(n2)CCN(CC(C)C)C3)CC1	u	u	x	20.7%	x	-27.8%
SMILES	G9a inh	BAZ2B block	CtBP-E1A inh	HP1b binding inh	Six1-Eya2 blk	JMJD2A Tudor inh
CC(C)(C)N(C(=O)Cn1nnc(-c2ccc(F)cc2)n1)C(C(=O)NC1CCCC1)c1ccncc1 (stereo not drawn)	7.08µM*	4.1%	2.1	19.1%	-1.1	-28.4%
Oc1cccc(NC(=S)Nc2ccccc2)c1	50.1µM*	-7.7%	x	31.5%	4.0	-15.2%
COc1ccc2[nH]c(C(=O)O)c(NS(=O)(=O)c3ccc(F)cc3)c2c1	u	-18.8%	-4.4	45.3%	-1.1	-15.8%
CCOC(=O)c1cc(S(=O)(=O)N2CCN(c3ccccc3OC)CC2)[nH]n1	28.2µM*	-9.6%	x	11.2%[57 µM]	x	-22.7%
CCN(CC)c1ccc(NC(=O)Cn2cc3c(n2)CCCC3)c(C)c1	10µM*	-27.9%	x	14.5%	x	u
COc1cccc(Nc2ncc3nc(CCc4ccccc4)c(=O)n(C[C@H]4CCCO4)c3n2)c1	6.0%[12.7 µM]	x	x	x	x	x
O=C(O)c1ccc(NC2=C/C(=N/S(=O)(=O)c3ccccc3)c3ccccc3C2=O)cc1	12.6µM*	20µM*	u	u	u	50.1µM*
Cc1c2c(=O)n(-c3nc4ccccc4s3)nc-2cc(O)n1Cc1ccccc1	x	39.8µM*	x	17.5%	-3.5	-26.9%
C#CCOCCOCCOCCNc1nc(N2CCOCC2)nc(N2CCN(C(=O)CCCCCCCCCCNC(=O)[C@H]([C@@H](C)CC)n3cc(CCCCN=C(N)N)nn3)CC2)n1	-3.3%[2.33 µM]	u	-9.0	19.8%	0.6	-34.3%
COc1ccc(CNC(=O)CN(c2ccccc2OC)S(=O)(=O)c2ccc(C)cc2)cc1	u	-12.1%	x	20.2%	x	u
COc1ccc(-c2noc(CN(C(=O)c3ccc(C)cc3C)C(C)C)n2)cc1	-2.9%[59 µM]	4.0%	x	24.3%	x	-12.1%
COc1cccc(-n2ccnc2SCC(=O)Nc2cccc(C)c2C)c1	u	u	x	-1.8%[57 µM]	x	-34.8%
CCOC(=O)c1c(N)sc(=S)c2c1CCC2	u	44.7µM*	-28.2	u	u	u
CCn1nc(-c2ccccc2)c(-c2ccccc2)c(C(=O)Nc2ccccc2C#N)c1=O	2.2%[59 µM]	-24.6%	x	34.7%	x	-16.0%
CCN(CC)S(=O)(=O)c1cccc(NC(=O)COC(=O)/C=C/c2ccco2)c1	15.8µM*	50.1µM*	2.9	5.1%	-4.8	-14.9%
CCCCNc1ccc(S(=O)(=O)c2cccc([N+](=O)[O-])c2)cc1[N+](=O)[O-]	7.94µM*	u	3.9	37.8%	0.0	-3.5%
CC(C)CC(=O)Nc1nc2nc(-c3ccccc3)cc(=O)n2[nH]1	u	50.1µM*	x	26.2%	x	u
CCOC(=O)c1cc2c(=O)n3ccccc3nc2n(CC2CCCO2)c1=NC(=O)c1ccc(OCC)cc1 (stereo not drawn)	14.3%[59 µM]	8.3%	x	41.6%	x	9.9%
O=C(c1ccccc1)c1ccc(O)c(O)c1O	x	x	8.3	u	-10.9	25.1µM*
O=C(NCCN1CCNCC1)c1ccccc1O	x	x	x	67.4%	9.3	-18.5%
